In PubChem BioAssay AID1053119 (Broad Institute, 2014):
Results with a measured potency or affinity are listed apart. Results filed as inconclusive are left out. The source made the active and inactive calls.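 The calls were made as follows: active = signal loss from cell killing with fitted potency at or below twice the top valid dose; inconclusive = flat drop of 30 to 70%, or unreliable curve fit; inactive = opposite direction, flat within 30%, or weaker potency.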

Assay: A549 cell cytotoxicity, dose response, cytotoxicity control, cherry-picks, 26 µM top dose (AID 1053119)
Settings: A549 viability, CellTiter-Glo ATP luminescence, 72 h; series mostly up to 26 µM

SMILES | outcome
CO[C@H]1CN(C)C(=O)c2cc(NC(C)=O)ccc2OC[C@@H](C)N(C(=O)CN2CCOCC2)C[C@H]1C | inactive
C[C@@H]1CN([C@H](C)CO)C(=O)c2cc(-c3ccccc3)cnc2O[C@H]1CN(C)Cc1ccccc1 | inactive
O=C(CCNS(=O)(=O)c1cccc2nonc12)NC1CCCc2ccccc21 (stereo not drawn) | inactive
C[C@H](CO)N1C[C@H](C)[C@@H](CN(C)Cc2ccc(-c3ccccc3)cc2)Oc2ccc(NC(=O)C3CCCCC3)cc2C1=O | inactive
CC(=O)Nc1cccc(-c2ccnc3c2CC(C)(C(=O)Nc2cccc(C(F)(F)F)c2)O3)c1 (stereo not drawn) | inactive
CC1(C)Cc2c(C#N)c(SCC(=O)c3ccccc3)nc(N3CCOCC3)c2CS1 | inactive
O=C(Nc1ccccc1F)N1C[C@@H]2[C@H](c3ccccc31)[C@H](CO)N2C(=O)C1CC1 | inactive
COCC(=O)Nc1ccc2c(c1)C(=O)N(C)[C@H]1CC[C@@H](CC(=O)NCc3ccccc3Cl)O[C@H]1CO2 | inactive
O=S(=O)(c1cccc(F)c1)N1CC[C@@H]2[C@H]1c1cc(-c3cccc(F)c3)ccc1N[C@@H]2CO | inactive
O=C(Nc1nc(-c2ccncc2)cs1)C1COc2ccccc2O1 (stereo not drawn) | inactive
CCOC(=O)c1nnn(-c2ccc(OC)cc2)c1N | inactive
C[C@H](O)C#Cc1ccc2c(c1)O[C@H](CN(C)C)[C@@H](C)CN([C@H](C)CO)S2(=O)=O | inactive
Cc1ccccc1S(=O)(=O)N1CC[C@H]2[C@H](CO)Nc3ccc(-c4ccc(C#N)cc4)cc3[C@H]21 | inactive
C[C@@H]1CN([C@H](C)CO)C(=O)c2cc(-c3ccccc3)cnc2O[C@@H]1CN(C)C(=O)c1cccc(F)c1 | inactive
COC(=O)c1c(NC(=O)CN2CCN(c3ccccc3Cl)CC2)sc(C)c1C | inactive
Cc1cccc(NC(=O)c2ccc(C3SCC(=O)N3CCc3ccccc3)cc2)c1 (stereo not drawn) | inactive
Cc1cc(C)c(S(=O)(=O)Nn2cnnc2)c(C)c1 | inactive
N#Cc1ccc(-c2ccc3c(c2)[C@@H]2[C@@H](CCN2S(=O)(=O)c2ccccc2F)[C@H](CO)N3)cc1 | inactive
COc1cccc(S(=O)(=O)N2CC[C@@H]3[C@H]2c2cc(-c4ccc(C#N)cc4)ccc2N[C@@H]3CO)c1 | inactive

SMILES | outcome
CO[C@H]1CN(C)C(=O)c2cc(NC(=O)Nc3ccc(Cl)c(Cl)c3)ccc2OC[C@H](C)NC[C@H]1C | inactive
CC(NC(=O)CSc1ccc(S(=O)(=O)N2CCOCC2)cn1)c1ccc(Cl)cc1Cl (stereo not drawn) | inactive
C[C@H]1CN([C@@H](C)CO)C(=O)c2cc(-c3ccccc3)cnc2O[C@@H]1CN(C)C(=O)c1cccc(F)c1 | inactive
C[C@H](CO)N1C[C@H](C)[C@@H](CN(C)Cc2ccccc2)Oc2ncc(-c3ccccc3)cc2C1=O | inactive
C[C@H](CO)N1C[C@H](C)[C@H](CN(C)C(=O)c2cccc(F)c2)Oc2ncc(-c3ccccc3)cc2C1=O | inactive
CCOc1ccccc1NC(=O)c1c(NC(=O)CCC(=O)O)sc2c1CCCCC2 | inactive
Nc1nc(-c2cc3c(cc2Cl)OCCO3)cs1 | inactive
COc1ccccc1N(CC(=O)N(CC(C)C)CC(C)C)S(=O)(=O)c1cccs1 | inactive
O=C(c1cccnc1)N1C[C@H]2[C@@H](c3ccccc31)[C@@H](CO)N2CC1CCCC1 | inactive
Cc1cccc(N2CCN(S(=O)(=O)c3cn(C)cn3)CC2)c1C | inactive
COC(=O)C[C@H]1CC[C@@H]2[C@H](COc3ccc(NC(=O)Cc4cccs4)cc3C(=O)N2C)O1 | inactive
COC(=O)C[C@H]1CC[C@H]2[C@@H](COc3ccc(NC(=O)Cc4cccs4)cc3C(=O)N2C)O1 | inactive
COc1ncccc1C(=O)NC1CCCc2c1cnn2-c1ccc(C)c(C)c1 (stereo not drawn) | inactive
Cc1ccc(CS(=O)Cc2ccc(C(=O)NC3CCCC(C)C3C)o2)cc1 (stereo not drawn) | inactive
C[C@@H]1CN([C@H](C)CO)C(=O)c2cccc(NC(=O)Nc3ccc(C(F)(F)F)cc3)c2O[C@H]1CN(C)C(=O)Nc1cccc2ccccc12 | inactive
O=S(=O)(c1ccccc1F)N1CC[C@@H]2[C@H]1c1cc(-c3cccc(F)c3)ccc1N[C@@H]2CO | inactive
Cc1ccc(C(O)c2ncc(-c3cccc4ccccc34)[nH]2)cc1F (stereo not drawn) | inactive
CO[C@H]1CN(C)C(=O)c2cc(NC(=O)Nc3ccc(Cl)c(Cl)c3)ccc2OC[C@@H](C)NC[C@H]1C | inactive
C[C@H](O)C#Cc1ccc2c(c1)O[C@H](CN(C)C)[C@@H](C)CN([C@@H](C)CO)S2(=O)=O | inactive
